Measured values as given in PubChem BioAssay (NCATS).
Where “and” joins values, the source holds several entries; their conditions need not be identical. Equal values may be shown once. Unmarked numbers belong to inactive results. Results filed as inconclusive are left out. A call without a number means that no potency is given here. Calls of active or inactive are those of the source. Unless noted, the call rests on the fitted dose curve; in most records, active means well fitted curve in the direction sought with a large enough effect; inconclusive means small, poorly fitted or top-dose-only effect, or another doubt; inactive means no such curve, though single readings can be large; an effect the other way counts as inactive or inconclusive.

Assays:
[1] = tested on: CAOV3; test: Primary qHTS to identify gynecologic anti-cancer compounds using libraries of approved drugs and bioactive compounds (AID 1345084); settings: Gynecologic cancer cell panel viability, ATPlite luminescence, 48 h; series mostly up to 57.5 µM; further: nearly all actives have a fitted effect of over 55% in size
Procedure, shortened: (§1)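 Luminescence from the ATPlite ATP-monitoring reagent indicates viable cell number; lower signal means cytotoxicity. Cells received compound 16 h after seeding and were exposed for 48 h across five concentrations.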

[2] = tested on: CASKI; test: as above; settings: Gynecologic cancer cell panel viability, ATPlite luminescence, 48 h; series mostly up to 57.5 µM
Procedure, shortened: as §1

[3] = tested on: Es-2; test: as above; settings: Gynecologic cancer cell panel viability, ATPlite luminescence, 48 h; series mostly up to 57.5 µM
Procedure, shortened: as §1

[4] = tested on: HeLa; test: as above; settings: Gynecologic cancer cell panel viability, ATPlite luminescence, 48 h; series mostly up to 57.5 µM
Procedure, shortened: as §1

[5] = tested on: Hek293T; test: as above; settings: Gynecologic cancer cell panel viability, ATPlite luminescence, 48 h, control line for the selectivity index; series mostly up to 57.5 µM
Procedure, shortened: as §1

[6] = tested on: JEG-3; test: as above; settings: Gynecologic cancer cell panel viability, ATPlite luminescence, 48 h; series mostly up to 57.5 µM
Procedure, shortened: as §1

[7] = tested on: OV90; test: as above; settings: Gynecologic cancer cell panel viability, ATPlite luminescence, 48 h; series mostly up to 57.5 µM
Procedure, shortened: as §1

[8] = tested on: PA-1; test: as above; settings: Gynecologic cancer cell panel viability, ATPlite luminescence, 48 h; series mostly up to 57.5 µM
Procedure, shortened: as §1

[9] = tested on: SKOV3; test: as above; settings: Gynecologic cancer cell panel viability, ATPlite luminescence, 48 h; series mostly up to 57.5 µM
Procedure, shortened: as §1

[10] = tested on: Tov-21-G; test: as above; settings: Gynecologic cancer cell panel viability, ATPlite luminescence, 48 h; series mostly up to 57.5 µM
Procedure, shortened: as §1

[11] = tested on: Tov112D; test: as above; settings: Gynecologic cancer cell panel viability, ATPlite luminescence, 48 h; series mostly up to 57.5 µM
Procedure, shortened: as §1

[12] = Drug repurposing screens with cells derived from glioblastoma tumor samples (AID 1345199); settings: GBM patient neurospheres viability, ATP luminescence, 48 h; further: nearly all actives have a fitted effect of over 40% in size; further: potency means the concentration at half of the fitted maximal effect
Procedure, shortened: (§2)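 Four patient lines of CD133+ GBM neurospheres were screened at several concentrations; hits were retested in those lines plus three slower-growing GBM lines, using 48-hour treatment and ATP-based viability.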

[13] = tested on: astro; test: as above; settings: viability, ATP luminescence, 48 h; series mostly up to 45.9 µM
Procedure, shortened: as §2

[14] = target: Nuclear receptor subfamily 1 group I member 2 (Rattus norvegicus) (UniProt Q9R1A7); test: qHTS assay for small molecule activators of the rat pregnane X receptor (rPXR) signaling pathway (AID 651751; call rule not given here); settings: rPXR reporter cells, luciferase (One-Glo), 24 h
Chain of Nuclear receptor subfamily 1 group I member 2 (Rattus norvegicus) (Q9R1A7 whole entry, looked up): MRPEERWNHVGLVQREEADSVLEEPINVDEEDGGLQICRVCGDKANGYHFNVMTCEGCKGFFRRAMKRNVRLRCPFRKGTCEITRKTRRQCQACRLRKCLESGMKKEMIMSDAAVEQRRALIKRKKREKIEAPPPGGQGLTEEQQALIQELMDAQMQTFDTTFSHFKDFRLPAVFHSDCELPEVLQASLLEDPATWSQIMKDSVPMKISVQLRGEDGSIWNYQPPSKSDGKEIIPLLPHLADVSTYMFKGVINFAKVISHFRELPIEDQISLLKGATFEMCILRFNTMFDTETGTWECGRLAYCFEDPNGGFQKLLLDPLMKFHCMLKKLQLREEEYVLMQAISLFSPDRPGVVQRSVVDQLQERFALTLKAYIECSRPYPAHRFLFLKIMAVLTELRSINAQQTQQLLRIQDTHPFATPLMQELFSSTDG

[15] = qHTS assay for small molecule activators of the human pregnane X receptor (PXR) signaling pathway (AID 720659; call rule not given here)
[16] = at 45.9 µM (top of the series), tumour line B
[17] = at 45.9 µM (top of the series), tumour line D
[18] = at 46 µM (top of the series), tumour line A

| SMILES | Potency [1] | Potency [2] | Potency [3] | Potency [4] | Potency [5] | Potency [6] | Potency [7] | Potency [8] | Potency [9] | Potency [10] | Potency [11] | activity, negative = cell killing [12, 16] | Potency [13] | activity, negative = cell killing [12, 17] | activity, negative = cell killing [12, 18] | max response [14] | outcome [15] | Potency ([12]; tumour line A) |
| --- | --- | --- | --- | --- | --- | --- | --- | --- | --- | --- | --- | --- | --- | --- | --- | --- | --- | --- |
| Cc1ccc(S(=O)(=O)N[C@@H](CCCCN)C(=O)CCl)cc1 | inactive | inactive | inactive | inactive | inactive | inactive | inactive | inactive | inactive | inactive | inactive | -22.5% | inactive | – | – | – | – | – |
| CC[N+](CC)(CC)CC | inactive | inactive | inactive | inactive | inactive | inactive | inactive | inactive | inactive | inactive | inactive | -10.8% | inactive | -7.23% | -23.7% | – | – | – |
| CCCN1CCC[C@@H]2Cc3nc(N)ncc3C[C@H]21 | inactive | inactive | inactive | inactive | inactive | inactive | inactive | inactive | inactive | inactive | inactive | -7.67% | – | -0.18% | – | – | – | – |
| Nc1ccncc1 | inactive | inactive | inactive | inactive | inactive | inactive | inactive | inactive | inactive | inactive | inactive | -0.63% | inactive | -4.86% | -29.8% | -1.96% | inactive | – |
| N[C@@H](Cc1ccc(Oc2cc(I)c(O)c(I)c2)c(I)c1)C(=O)O | inactive | inactive | inactive | inactive | inactive | inactive | inactive | inactive | inactive | inactive | inactive | -6.2% | – | -17.5% | -27.6% | – | – | – |
| CCOP(=S)(OCC)Oc1cc(C)nc(C(C)C)n1 | inactive | inactive | inactive | inactive | inactive | inactive | inactive | inactive | inactive | inactive | inactive | -12.9% | inactive | 4.41% | -24.4% | 3.69% and 1.39% | – | – |
| CCCC(C)(COC(N)=O)COC(=O)NC(C)C (stereo not drawn) | inactive | inactive | inactive | inactive | inactive | inactive | inactive | inactive | inactive | inactive | inactive | -7.57% | – | -17.6% | – | 6.19% and 1.57% | – | – |
| Oc1cccc2cccnc12 | inactive | inactive | inactive | inactive | inactive | inactive | inactive | inactive | inactive | inactive | inactive | -22.3% | – | -9.58% | – | – | inactive | – |
| Cc1ccc2c(c1)C1CN(C)CCC1N2 (stereo not drawn) | inactive | inactive | inactive | inactive | inactive | inactive | inactive | inactive | inactive | inactive | inactive | -7.68% | – | -17.4% | – | – | – | – |
| NN=C(N)N | inactive | inactive | inactive | inactive | inactive | inactive | inactive | inactive | inactive | inactive | inactive | -4.67% | – | 9.02% | -2.8% | – | – | – |
| Cn1c(CCCC(=O)O)nc2cc(N(CCCl)CCCl)ccc21 | inactive | inactive | inactive | inactive | inactive | inactive | inactive | inactive | inactive | inactive | inactive | -8.98% | – | -16.3% | – | – | – | – |
| C=CCN1CC[C@]23c4c5ccc(O)c4O[C@H]2C(=O)CC[C@@]3(O)[C@H]1C5 | inactive | inactive | inactive | inactive | inactive | inactive | inactive | inactive | inactive | inactive | inactive | – | inactive | -22.2% | 15.9% | – | – | – |
| O=c1[nH]c2ccccc2n1CCCN1CCC(n2c(=O)[nH]c3cc(Cl)ccc32)CC1 | inactive | inactive | inactive | inactive | inactive | inactive | inactive | inactive | inactive | inactive | inactive | -24.9% | inactive | – | – | – | – | 2820 nM (active) |
| Cc1cccc(C)c1NC(=O)CN1CCCC1=O | inactive | inactive | inactive | inactive | inactive | inactive | inactive | inactive | inactive | inactive | inactive | -2.88% | inactive | -0.691% | -27.7% | – | – | – |
| CCN(CC)C(=O)N[C@@H]1C=C2c3cccc4[nH]cc(c34)C[C@@H]2N(C)C1 | inactive | inactive | inactive | inactive | inactive | inactive | inactive | inactive | inactive | inactive | inactive | -7.53% | inactive | -22.7% | – | – | – | – |
